Experimental data as given in the supplement of paper PMC4466140.

What follows are binders tested against AgAbp1 (assay: SPOT peptide array binding signal intensity (averaged, normalized) (arbitrary units (background-subtracted, floor 0; scale differs between SH3 domains)); higher = stronger binding of the SH3 domain to the peptide).
In short: (§1)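 Binding signal refers to normalized, background-subtracted spot intensity averaged over replicates, expressed in arbitrary units that differ between domains. GST-fused SH3 domains from four yeast species were incubated at 10 μg/ml overnight at 4°C on cellulose membranes of synthetic 15-mer peptides with cysteines replaced by serines. Bound protein was detected with anti-GST antibody, an HRP anti-mouse secondary and luminol, and quantified with Genespotter.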

Binder | SPOT peptide array binding signal intensity
LFMKGTPEFPKSGFS | ≤ 0

The binders below were run against AgBbc1 in the same assay as above.
In short: as §1

Binder | SPOT peptide array binding signal intensity
LFMKGTPEFPKSGFS | 12.5

The binders below were run against AgBem1-D1 in the same assay as above.
In short: as §1

Binder | SPOT peptide array binding signal intensity
LFMKGTPEFPKSGFS | 224

These binders were tested against AgBzz1-D1 in the same assay as above.
In short: as §1

Binder | SPOT peptide array binding signal intensity
LFMKGTPEFPKSGFS | 8.5

What follows are binders tested against AgBzz1-D2 in the same assay as above.
In short: as §1

Binder | SPOT peptide array binding signal intensity
LFMKGTPEFPKSGFS | 7

What follows are binders tested against AgCyk3 in the same assay as above.
In short: as §1

Binder | SPOT peptide array binding signal intensity
LFMKGTPEFPKSGFS | ≤ 0

Each binder was assayed against AgFus1 in the same assay as above.
In short: as §1

Binder | SPOT peptide array binding signal intensity
LFMKGTPEFPKSGFS | 479

These binders were tested against AgHof1 in the same assay as above.
In short: as §1

Binder | SPOT peptide array binding signal intensity
LFMKGTPEFPKSGFS | 7

What follows are binders tested against AgHse1 in the same assay as above.
In short: as §1

Binder | SPOT peptide array binding signal intensity
LFMKGTPEFPKSGFS | 104

What follows are binders tested against AgLsb1 in the same assay as above.
In short: as §1

Binder | SPOT peptide array binding signal intensity
LFMKGTPEFPKSGFS | ≤ 0

These binders were tested against AgLsb4 in the same assay as above.
In short: as §1

Binder | SPOT peptide array binding signal intensity
LFMKGTPEFPKSGFS | 5

These binders were tested against AgMyo5 in the same assay as above.
In short: as §1

Binder | SPOT peptide array binding signal intensity
LFMKGTPEFPKSGFS | 5

The binders below were run against AgNbp2 in the same assay as above.
In short: as §1

Binder | SPOT peptide array binding signal intensity
LFMKGTPEFPKSGFS | 208

Each binder was assayed against AgRvs167 in the same assay as above.
In short: as §1

Binder | SPOT peptide array binding signal intensity
LFMKGTPEFPKSGFS | 0.667

These binders were tested against AgSho1 in the same assay as above.
In short: as §1

Binder | SPOT peptide array binding signal intensity
LFMKGTPEFPKSGFS | 248

These binders were tested against AgSla1-D1-D2 in the same assay as above.
In short: as §1

Binder | SPOT peptide array binding signal intensity
LFMKGTPEFPKSGFS | 4

What follows are binders tested against AgSla1-D3 in the same assay as above.
In short: as §1

Binder | SPOT peptide array binding signal intensity
LFMKGTPEFPKSGFS | 5

Each binder was assayed against CaAbp1-D1 in the same assay as above.
In short: as §1

Binder | SPOT peptide array binding signal intensity
LFMKGTPEFPKSGFS | 291

Each binder was assayed against CaAbp1-D2 in the same assay as above.
In short: as §1

Binder | SPOT peptide array binding signal intensity
LFMKGTPEFPKSGFS | 224

These binders were tested against CaBbc1 in the same assay as above.
In short: as §1

Binder | SPOT peptide array binding signal intensity
LFMKGTPEFPKSGFS | 40.5

Each binder was assayed against CaBem1-D1 in the same assay as above.
In short: as §1

Binder | SPOT peptide array binding signal intensity
LFMKGTPEFPKSGFS | 272

What follows are binders tested against CaBzz1-D1 in the same assay as above.
In short: as §1

Binder | SPOT peptide array binding signal intensity
LFMKGTPEFPKSGFS | 182

These binders were tested against CaBzz1-D2 in the same assay as above.
In short: as §1

Binder | SPOT peptide array binding signal intensity
LFMKGTPEFPKSGFS | 58.8

The binders below were run against CaCyk3 in the same assay as above.
In short: as §1

Binder | SPOT peptide array binding signal intensity
LFMKGTPEFPKSGFS | 7.5

The binders below were run against CaFus1 in the same assay as above.
In short: as §1

Binder | SPOT peptide array binding signal intensity
LFMKGTPEFPKSGFS | 914

These binders were tested against CaHof1 in the same assay as above.
In short: as §1

Binder | SPOT peptide array binding signal intensity
LFMKGTPEFPKSGFS | ≤ 0

What follows are binders tested against CaHse1 in the same assay as above.
In short: as §1

Binder | SPOT peptide array binding signal intensity
LFMKGTPEFPKSGFS | 113

Each binder was assayed against CaLsb1 in the same assay as above.
In short: as §1

Binder | SPOT peptide array binding signal intensity
LFMKGTPEFPKSGFS | 3.5

Each binder was assayed against CaLsb4 in the same assay as above.
In short: as §1

Binder | SPOT peptide array binding signal intensity
LFMKGTPEFPKSGFS | 196

What follows are binders tested against CaMyo5 in the same assay as above.
In short: as §1

Binder | SPOT peptide array binding signal intensity
LFMKGTPEFPKSGFS | 40.2

Each binder was assayed against CaNbp2 in the same assay as above.
In short: as §1

Binder | SPOT peptide array binding signal intensity
LFMKGTPEFPKSGFS | 611

Each binder was assayed against CaRvs167 in the same assay as above.
In short: as §1

Binder | SPOT peptide array binding signal intensity
LFMKGTPEFPKSGFS | 75

Each binder was assayed against CaRvs167-3 in the same assay as above.
In short: as §1

Binder | SPOT peptide array binding signal intensity
LFMKGTPEFPKSGFS | 1.5

Each binder was assayed against CaSho1 in the same assay as above.
In short: as §1

Binder | SPOT peptide array binding signal intensity
LFMKGTPEFPKSGFS | 1200

The binders below were run against CaSla1-D1-D2 in the same assay as above.
In short: as §1

Binder | SPOT peptide array binding signal intensity
LFMKGTPEFPKSGFS | 90

What follows are binders tested against CaSla1-D3 in the same assay as above.
In short: as §1

Binder | SPOT peptide array binding signal intensity
LFMKGTPEFPKSGFS | 289

These binders were tested against ScAbp1 in the same assay as above.
In short: as §1

Binder | SPOT peptide array binding signal intensity
LFMKGTPEFPKSGFS | 6.5

What follows are binders tested against ScBbc1 in the same assay as above.
In short: as §1

Binder | SPOT peptide array binding signal intensity
LFMKGTPEFPKSGFS | ≤ 0

What follows are binders tested against ScBem1-D1 in the same assay as above.
In short: as §1

Binder | SPOT peptide array binding signal intensity
LFMKGTPEFPKSGFS | 16

The binders below were run against ScBzz1-D1 in the same assay as above.
In short: as §1

Binder | SPOT peptide array binding signal intensity
LFMKGTPEFPKSGFS | 20.5

What follows are binders tested against ScBzz1-D2 in the same assay as above.
In short: as §1

Binder | SPOT peptide array binding signal intensity
LFMKGTPEFPKSGFS | 11.5

The binders below were run against ScCyk3 in the same assay as above.
In short: as §1

Binder | SPOT peptide array binding signal intensity
LFMKGTPEFPKSGFS | 1

Each binder was assayed against ScFus1 in the same assay as above.
In short: as §1

Binder | SPOT peptide array binding signal intensity
LFMKGTPEFPKSGFS | 738

Each binder was assayed against ScHof1 in the same assay as above.
In short: as §1

Binder | SPOT peptide array binding signal intensity
LFMKGTPEFPKSGFS | ≤ 0

These binders were tested against ScHse1 in the same assay as above.
In short: as §1

Binder | SPOT peptide array binding signal intensity
LFMKGTPEFPKSGFS | 17.5

These binders were tested against ScLsb1 in the same assay as above.
In short: as §1

Binder | SPOT peptide array binding signal intensity
LFMKGTPEFPKSGFS | 19

The binders below were run against ScLsb2 in the same assay as above.
In short: as §1

Binder | SPOT peptide array binding signal intensity
LFMKGTPEFPKSGFS | ≤ 0

The binders below were run against ScLsb3 in the same assay as above.
In short: as §1

Binder | SPOT peptide array binding signal intensity
LFMKGTPEFPKSGFS | 197

The binders below were run against ScLsb4 in the same assay as above.
In short: as §1

Binder | SPOT peptide array binding signal intensity
LFMKGTPEFPKSGFS | 92.5

The binders below were run against ScMyo3 in the same assay as above.
In short: as §1

Binder | SPOT peptide array binding signal intensity
LFMKGTPEFPKSGFS | 21

The binders below were run against ScMyo5 in the same assay as above.
In short: as §1

Binder | SPOT peptide array binding signal intensity
LFMKGTPEFPKSGFS | 2

These binders were tested against ScNbp2 in the same assay as above.
In short: as §1

Binder | SPOT peptide array binding signal intensity
LFMKGTPEFPKSGFS | 212

Each binder was assayed against ScPex13 in the same assay as above.
In short: as §1

Binder | SPOT peptide array binding signal intensity
LFMKGTPEFPKSGFS | 394

These binders were tested against ScRvs167 in the same assay as above.
In short: as §1

Binder | SPOT peptide array binding signal intensity
LFMKGTPEFPKSGFS | 32

What follows are binders tested against ScSho1 in the same assay as above.
In short: as §1

Binder | SPOT peptide array binding signal intensity
LFMKGTPEFPKSGFS | 658

These binders were tested against ScSla1-D1-D2 in the same assay as above.
In short: as §1

Binder | SPOT peptide array binding signal intensity
LFMKGTPEFPKSGFS | 176

Each binder was assayed against ScSla1-D3 in the same assay as above.
In short: as §1

Binder | SPOT peptide array binding signal intensity
LFMKGTPEFPKSGFS | 490

These binders were tested against SpAbp1-D1 in the same assay as above.
In short: as §1

Binder | SPOT peptide array binding signal intensity
LFMKGTPEFPKSGFS | 52.5

These binders were tested against SpBbc1 in the same assay as above.
In short: as §1

Binder | SPOT peptide array binding signal intensity
LFMKGTPEFPKSGFS | ≤ 0

Each binder was assayed against SpBzz1-D1 in the same assay as above.
In short: as §1

Binder | SPOT peptide array binding signal intensity
LFMKGTPEFPKSGFS | 140

What follows are binders tested against SpBzz1-D2 in the same assay as above.
In short: as §1

Binder | SPOT peptide array binding signal intensity
LFMKGTPEFPKSGFS | 16.5

Each binder was assayed against SpCyk3 in the same assay as above.
In short: as §1

Binder | SPOT peptide array binding signal intensity
LFMKGTPEFPKSGFS | ≤ 0

These binders were tested against SpHof1 in the same assay as above.
In short: as §1

Binder | SPOT peptide array binding signal intensity
LFMKGTPEFPKSGFS | 19

Each binder was assayed against SpHof1-2 in the same assay as above.
In short: as §1

Binder | SPOT peptide array binding signal intensity
LFMKGTPEFPKSGFS | 18.8

These binders were tested against SpHof1-3 in the same assay as above.
In short: as §1

Binder | SPOT peptide array binding signal intensity
LFMKGTPEFPKSGFS | 78

The binders below were run against SpHse1 in the same assay as above.
In short: as §1

Binder | SPOT peptide array binding signal intensity
LFMKGTPEFPKSGFS | 335

What follows are binders tested against SpLsb1 in the same assay as above.
In short: as §1

Binder | SPOT peptide array binding signal intensity
LFMKGTPEFPKSGFS | ≤ 0

Each binder was assayed against SpLsb4 in the same assay as above.
In short: as §1

Binder | SPOT peptide array binding signal intensity
LFMKGTPEFPKSGFS | 629

These binders were tested against SpMyo1 in the same assay as above.
In short: as §1

Binder | SPOT peptide array binding signal intensity
LFMKGTPEFPKSGFS | 22.8

What follows are binders tested against SpNbp2 in the same assay as above.
In short: as §1

Binder | SPOT peptide array binding signal intensity
LFMKGTPEFPKSGFS | 100

These binders were tested against SpPex13 in the same assay as above.
In short: as §1

Binder | SPOT peptide array binding signal intensity
LFMKGTPEFPKSGFS | 28

What follows are binders tested against SpRvs167 in the same assay as above.
In short: as §1

Binder | SPOT peptide array binding signal intensity
LFMKGTPEFPKSGFS | 30.8

These binders were tested against SpSla1-D1-D2 in the same assay as above.
In short: as §1

Binder | SPOT peptide array binding signal intensity
LFMKGTPEFPKSGFS | 8

Each binder was assayed against SpSla1-D3 in the same assay as above.
In short: as §1

Binder | SPOT peptide array binding signal intensity
LFMKGTPEFPKSGFS | 253
